The values below come from PubChem BioAssay AID1457 (National Center for Advancing Translational Sciences (NCATS), 2008).

Molecules are shown by their SMILES. Out of some 210,000 compounds screened, about 730 (0.35%) were called active. Inconclusive results (about 1%) are left out. What follows is part of a selection rich in actives, with near analogues and random picks from the rest. A number with no mark means an inactive call. Calls follow the shape of the dose curve; as a rule, active = well fitted inhibition curve with a large enough effect; inconclusive = small, poorly fitted or top-dose-only effect; inactive = no such curve, though single readings can be large or run the other way.
Potency is read from the fitted curve at half-maximal effect.

A short description of this experiment: qHTS Assay for Identifying the Cell-Membrane Permeable IMPase Inhibitors: Potentiation with Lithium.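 Also: IP1 builds up when IMPase is blocked and the TR-FRET signal falls; nearly all actives have a fitted effect of over 50% in size.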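 As to activity, negative = IMPase inhibition: plate controls were basal vehicle for no effect and high inhibitor control for full effect.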 As to conditions: CHO-M1 cells, IP1 TR-FRET (IP-One), carbachol + lithium; series mostly up to 59.4 µM; activity, negative = IMPase inhibition: at the top concentration. Put shortly:
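Concentration–response in CHO-M1 cells, lithium-potentiated; 30 min at 37C. IP1 detected by competitive TR-FRET after 10 min lysis at RT. Hill-fitted AC50.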
For the molecule `COc1ccc2c(c1)O[C@@H](c1ccc3c(c1)OCO3)[C@H](OC(=O)NCc1ccco1)C2=O`, the “activity, negative = IMPase inhibition” value is -3.02%. For the molecule `CC(C)=CCN1CCC2(CCc3ccccc32)CC1`, the “activity, negative = IMPase inhibition” value was -23.8%.

On to `CCOC(=O)c1ccc(Nc2cc(C)nc3nc(C)nn23)cc1`, for which the “activity, negative = IMPase inhibition” value is 2.54%. As to `COC(=O)c1sc2[nH]c(=S)n(N)c(=O)c2c1C`, the Potency is 10 µM (active). For `O=C(NCc1ccccn1)c1cc(Br)ccc1Cl`, the “activity, negative = IMPase inhibition” value is 5.27%. Still for that read-out and setting: next, `COc1ccc(-c2nc3c(c4c2C[C@H](c2ccccc2)OC4)CN(C(=O)c2ccco2)CC3)c(C)c1`: 4.59%. On the same count and under the same terms, with `CC(C)C1=CC2=CC[C@H]3[C@](C)(C(=O)O)CCC[C@]3(C)C2CC1` (some centres undefined) the figure was 16%; with `COC(C)C(C(=O)OCC1=CCN2CC[C@H](O)[C@@H]12)C(C)C` (some centres undefined), 29.6%; with `C=CC1=C2C=C(C3CC3)N(C(CO)CO)C=C2C(=O)C(C)(OC(=O)c2ccco2)C1=O` (centres undefined), 3.61%. Still for that read-out and setting: next, `N#Cc1cccc(CS(=O)(=O)c2nnnn2-c2cc(C(F)(F)F)cc(C(F)(F)F)c2)c1`: 20.7%; `O=C(O)C[C@@H]1NC(=O)[C@H](Cc2ccccc2)NC1=O`: -10.9%. For `S=C(NCCCc1cnc[nH]1)NCCCN(Cc1ccc(Cl)c(Cl)c1)c1ccc(Br)cn1`, the “activity, negative = IMPase inhibition” value is 2.14%. Regarding `NCCC(=O)c1ccccc1N`, the “activity, negative = IMPase inhibition” value was -1.61%. Take `CC1=C(/C=C/C(C)=C/C=C/C(C)=C/C=C/C=C(C)/C=C/C=C(C)/C=C/C(=O)[C@]2(C)C[C@@H](O)CC2(C)C)C(C)(C)C[C@H](O)C1`: the Potency result is “inactive”. For the molecule `COCCCN1C(=O)C(=O)/C(=C(/O)c2ccc3c(c2)CC(C)O3)C1c1cccnc1` (centres undefined), the Potency is 8.91 µM (active). In the case of `COCOc1cc(OC)ccc1C(=O)/C=C/c1ccc([N+](=O)[O-])cc1`, the “activity, negative = IMPase inhibition” value is -13.9%. For the molecule `COc1ccc(OC)c(-n2c(=S)[nH]c3cc(C(=O)N4CCCCC4)ccc3c2=O)c1`, the “activity, negative = IMPase inhibition” value was 9.2%. For `CCOC(=O)c1c(C)[nH]c(=S)c(C#N)c1-c1ccccc1`, the Potency is 12.6 µM (active). For `CC[C@@]12C=C(/C=C/c3ccccc3)[C@](CC)(C1)[C@H](c1ccccc1)CC2=O`, the “activity, negative = IMPase inhibition” value was 10.1%.

With `CN(C)c1nc(-c2cccnc2)nc(-c2ccc(Cl)cc2)c1C#N`, the Potency was 7.94 µM (active). The same measure, in the same setting: with `C=CCOC(=O)NC(c1ccc(F)c(F)c1)C(C(=O)COC)C(=O)OC` (centres undefined) the entry was “inactive”.

Turning to `CCCCCCCC/C=C\CCCCCCCC(=O)NCC(=O)O`, the “activity, negative = IMPase inhibition” value is -4.73%. On the same count and under the same terms, next, `O=C(NCc1ccco1)O[C@@H]1C(=O)c2cc(Br)ccc2O[C@H]1c1ccc2c(c1)OCO2`: 7.71%. Still for that read-out and setting: next, `Cc1cc(NCc2ccco2)n2c(nc3ccccc32)c1C#N`: 20.5% [at 38.3 µM].

On to `CC(=O)c1cc(NC(=O)c2ccccc2)c(=O)oc1/C=C/N(C)C`, for which the “activity, negative = IMPase inhibition” value was 17.6% [at 38.3 µM]. For `COc1ccccc1C1/C(=C(/O)c2ccc(OC(C)C)cc2)C(=O)C(=O)N1c1cc(C)on1` (centres undefined), the “activity, negative = IMPase inhibition” value is 6.7% [at 38.3 µM]. Still for that read-out and setting: next, `O=C(Nc1ccc(Sc2ccc(Br)cc2)cc1)c1ccco1`: 6.53% [at 38.3 µM]. Regarding `COC(=O)c1c(-c2cccs2)csc1NC(=O)CSc1ncnc2sc(C)c(C)c12`, the Potency was 28.2 µM (active).

On to `Cn1c(-c2ccco2)nc2cc3ccccc3cc21`, for which the “activity, negative = IMPase inhibition” value is -7.17% [at 38.3 µM]. Same read-out and setting: next, `Cc1ccc(C(=O)c2c(NC(=O)c3ccncc3)sc3c2CCCC3)cc1`: 42.5% [at 38.3 µM]. The same measure, in the same setting: next, `Cc1c(Cc2ccccc2)c(=O)oc2cc(OCC(N)=O)ccc12`: -7.11%; `COc1ccc(-c2nc3c(c4c2C[C@H](c2ccccc2)OC4)CN(C(=O)c2cccnc2)CC3)c(C)c1`: 2.33%; `CCN1C(=O)N[C@@H](c2ccccc2)[C@H](C(C)=O)[C@H]1C`: 10.4%. On the same count and under the same terms, next, `COC(=O)CCCC1=CC2=CC(=O)C(C)(OC(=O)c3cccs3)C(=O)C2=CN1c1cccc(C#N)c1` (centres undefined): -6.28%.

On to `CC(=O)c1sc(NC(=O)c2ccc(C)cc2)nc1C`, for which the Potency is 12.6 µM (active).

Turning to `CC(O)[C@@H](N)C(=O)O` (some centres undefined), the “activity, negative = IMPase inhibition” value was 12%. On the same count and under the same terms, with `CC/C=C\C/C=C\C/C=C\C/C=C\C/C=C\C/C=C\CCC(=O)NC(C)C(=O)O` (centres undefined) the figure was 18%; with `Cc1cc(C)n(-c2nc(SCC(=O)N3CCCC3)c3c4c(sc3n2)CCCC4)n1`, 16.9%; with `CC(=O)c1sc(NC(=O)c2cccc3ccccc23)nc1C`, -12.6% [at 38.3 µM]. Still for that read-out and setting: next, `Cc1ccc(-c2csc(SCC(=O)Nc3cc(C)on3)n2)cc1`: 7.82%.

As to `COCCN1C(=O)N[C@@H](CCc2ccccc2)[C@H](C(C)=O)[C@H]1C`, the “activity, negative = IMPase inhibition” value was -3.57%. Regarding `C=CCNC(=O)CSc1nc2sc(C)c(C)c2c(=O)[nH]1`, the “activity, negative = IMPase inhibition” value is 1.14%. Same read-out and setting: next, `CC(=O)c1sc(N/N=C\c2ccc(C)cc2)nc1C`: 5.69%.

On to `C=CCN(CC=C)S(=O)(=O)c1ccc(C(=O)Nc2sc3c(c2C(N)=O)CCCCC3)cc1`, for which the Potency was 10 µM (active). Take `O=C(NCc1cccs1)c1cc(-c2ccccn2)nc2ccc(Br)cc12`: the Potency was 6.31 µM (active).

Regarding `Cc1nnc(NC(=O)CSc2nc(C3CCCCC3)nc3ccccc23)s1`, the Potency was 6.31 µM (active). As for `O=C(c1ccco1)N1CCC2(CC1)CCN(c1ncccn1)CC2`, the “activity, negative = IMPase inhibition” value was 2.75%.

For `CCCCC[C@H](O)/C=C/[C@@H]1[C@@H](CC(=O)CCC(=O)O)[C@@H](O)C[C@H]1O`, the “activity, negative = IMPase inhibition” value was 17.9%. For the molecule `Cc1ccc2nc(-c3ccccn3)cc(C(=O)Nc3ccc4c(c3)OCO4)c2c1`, the “activity, negative = IMPase inhibition” value was 4.54%.
